Results as given in the OligoGym collection.

Biological target: NUDT18
Assay: pooled miR-30 sensor sort-seq; sequence = guide strand
Settings: shRNA
Also: reference of the scale not given here.

Point of comparison: TTGATCTCCACCACCAAGTGGT, sensor-assay potency score (higher = more potent) 0.0788. Against it:
- TAGTTCAACCAGGTGCAGGATG — lower, -0.826
- TCCTCCATCACCTTCCACCAAG — lower, -1.79

Biological target: NUDT8
Assay: as above
Settings: shRNA

Point of comparison: TACACCAGCAAGCACTGGCACC, sensor-assay potency score (higher = more potent) -1.4. Against it:
- TGTGCACCACATCTTGGTCAGC — higher, -0.734
- TTGTGCCTCCCGGTCAGGCGGC — lower, -1.45
- TGGTCAGCCGGGTCGCACTTGC — lower, -1.47
- TTGGTCAGCCGGGTCGCACTTG — higher, -1.16
- TTGCGGATCATACACAGGCCGC — lower, -1.79
- ACCACATCTTGGTCAGCCGGGT — lower, -1.55
- TCAGCCGGGTCGCACTTGCCGC — lower, -1.59
- TACAGCAGCGCCGGCACCCCAC — higher, -1.1
- TTTGCGGATCATACACAGGCCG — higher, -0.907
- ATCTTGGTCAGCCGGGTCGCAC — lower, -1.97
- TGGGAAACTGACGTCGCCCTTG — higher, -0.952
